Measured values published in PubChem BioAssay (NCATS).
“And” between values parts separate entries of the source, which are not always exact repeats. Equal values may be shown once. Inconclusive results are not listed. The source made the active and inactive calls. Calls come from the whole dose curve; as a rule, active = well fitted curve in the direction sought with a large enough effect; inconclusive = small, poorly fitted or top-dose-only effect, or another doubt; inactive = no such curve, though single readings can be large; an effect the other way counts as inactive or inconclusive.

Tests used:
[1] = Viability qHTS for spleen associated tyrosine kinase inhibitor (SYKi) drug resistant MV4-11 cells (AID 1963824); note: nearly all actives have a fitted effect of over 35% in size; note: potency is the fitted concentration of half-maximal effect
In short: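 SYK inhibitor-resistant MV4-11 AML cells, 500 per well, added to predispensed compounds and incubated 72 hr at 37 C, 5% CO2. Viability measured by CellTiter-Glo luminescence after 10 min at room temperature.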

[2] = Cellular viability qHTS for adrenocortical cancer (ACC) cell line SW-13 (AID 1963989); conditions: SW-13 ACC cells viability, CellTiter-Glo, 48 h; activity (max response): stronger effect = lower value; note: nearly all actives have a fitted effect of over 65% in size; note: potency is the fitted concentration of half-maximal effect;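 for activity (max response): cells grown in serum-free medium with ITS supplement; % is set by controls: 0 for no effect and ±100 for the full control effect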
In short: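 48 h treatment, SW-13 in ITS/DMEM serum-free; doses up to 46 uM; readout CellTiter-Glo luminescence; curve fit four-parameter logistic.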

[3] = Cellular viability qHTS for adrenocortical cancer (ACC) cell line NCI-H295R (AID 1963990); note: nearly all actives have a fitted effect of over 60% in size; note: potency is the fitted concentration of half-maximal effect
In short: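 Compound titrations (up to 46 uM final) are applied to NCI-H295R cultures for 48 h at 37C. Viable cell number is estimated by CellTiter-Glo signal, normalised to DMSO and doxorubicin controls.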

[4] = Quantitative highthroughput screen to assess conditional lethalithy of NOMO1 cells grown in RPMI1640 with untreated serum (RPMI+s) (AID 1963876); note: nearly all actives have a fitted effect of over 35% in size; note: potency is the fitted concentration of half-maximal effect;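 for Viability: 100% = DMSO wells and 0% = empty wells without cells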
In short: (§1)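 Each medium arm—HPLM with 10% dialyzed FBS, or RPMI1640 with 5 mM glucose and 10% untreated or dialyzed FBS—was screened against an 11-point, 3-fold compound titration for 48 h at 37 °C, with CellTiter-Glo luminescence as endpoint.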

[5] = Quantitative highthroughput screen to assess conditional lethalithy of P12 Ichikawa cells grown in Human Plasma-Like Medium with dialyzed fetal bovine serum (HPLM+ds) (AID 1963879); conditions: Potency: viability; note: nearly all actives have a fitted effect of over 35% in size; note: potency is the fitted concentration of half-maximal effect; for Viability: series mostly up to about 46 µM
In short: as §1

[6] = Quantitative highthroughput screen to assess conditional lethalithy of P12 Ichikawa cells grown in RPMI1640 with untreated serum (RPMI+s) (AID 1963881); conditions: Potency: viability; note: nearly all actives have a fitted effect of over 35% in size; note: potency is the fitted concentration of half-maximal effect;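 for Viability: series mostly up to about 46 µM; 100% = DMSO wells and 0% = empty wells without cells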
In short: as §1

[7] = Quantitative highthroughput screen to assess conditional lethalithy of SEM cells grown in Human Plasma-Like Medium with dialyzed fetal bovine serum (HPLM+ds) (AID 1963882)
In short: as §1

[8] = Quantitative highthroughput screen to assess conditional lethalithy of SEM cells grown in RPMI1640 with unreated serum (RPMI+s) (AID 1963883); note: nearly all actives have a fitted effect of over 35% in size; note: potency is the fitted concentration of half-maximal effect;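 for Viability: 100% = DMSO wells and 0% = empty wells without cells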
In short: as §1

[9] = Quantitative highthroughput screen to assess conditional lethalithy of NOMO1 cells grown in RPMI1640 with dialyzed fetal bovine serum (RPMI+ds) (AID 1963877);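 note: series mostly up to about 46 µM; 100% = DMSO control wells and 0% = empty wells; nearly all actives have a fitted effect of over 30% in size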
In short: as §1

[10] = Quantitative highthroughput screen to assess conditional lethalithy of NOMO1 cells grown in Human Plasma-Like Medium with dialyzed fetal bovine serum (HPLM+ds) (AID 1963878)
In short: as §1

[11] = Quantitative highthroughput screen to assess conditional lethalithy of P12 Ichikawa cells grown in RPMI1640 with dialyzed fetal bovine serum (RPMI+ds) (AID 1963880); conditions: Potency: P12-Ichikawa viability
In short: as §1

[12] = Quantitative highthroughput screen to assess conditional lethalithy of SEM cells grown in RPMI1640 with dialyzed fetal bovine serum (RPMI+ds) (AID 1963884)
In short: as §1

CCCOC(=O)c1cncn1C(C)c1ccccc1 (stereo not drawn)
inactive: Potency [1] | activity (max response) [2] 12% | Potency [3]

C[C@H](Nc1ncnc2nc[nH]c12)c1nc2ccc(F)cc2c(=O)n1-c1ccccc1
inactive: activity (max response) [2] -19.1% | Potency [3]
active: Potency [1] 651 nM

Nc1nc(N)nc(NC2CC2)n1
inactive: Potency [1] | activity (max response) [2] -6.71% | Potency [3]

CC(C)(C)C(O)C(Oc1ccc(Cl)cc1)n1cncn1 (stereo not drawn)
active: Potency [1] 21700 nM
inactive: activity (max response) [2] -16.3%

C[C@]12COC(=O)C[C@@H]1CC[C@@H]1[C@@H]2CC[C@@]2(C)[C@H]1CC[C@]2(C)O
inactive: Potency [1] | activity (max response) [2] -23.6% | Potency [3]

O=C(O)Cc1ccccc1
inactive: Potency [1] | activity (max response) [2] -6.54% | Potency [3]

COc1cc(CCN)cc(OC)c1OC
inactive: Potency [1] | activity (max response) [2] -7.31% | Potency [3]

CCC(C)(C)c1ccc(O)cc1
inactive: Potency [1] | activity (max response) [2] 0.304% | Potency [3]

CC[C@H](O)C(C[C@H](C)N(C)C)(c1ccccc1)c1ccccc1
inactive: Potency [1] | activity (max response) [2] -19.9%

C[N+]1(C)[C@@H]2CC[C@H]1CC(OC(=O)C(CO)c1ccccc1)C2 (stereo partly drawn)
inactive: Potency [1] | activity (max response) [2] -4.66% | Potency [3]

CCOC(=O)CC(SP(=S)(OC)OC)C(=O)OCC (stereo not drawn)
inactive: Potency [1] | activity (max response) [2] 13.7% and 6.35% | Potency [3]

COc1c2c(cc3c1OCO3)CCN(C)C2
inactive: Potency [1] | activity (max response) [2] -10% | Potency [3]

C#CCOC(C(=O)OCCN(C)C)(c1ccccc1)c1ccccc1
inactive: Potency [1] | activity (max response) [2] 15.9% | Potency [3]

C[C@]12Cc3cn[nH]c3C[C@@H]1CC[C@@H]1[C@@H]2CC[C@@]2(C)[C@H]1CC[C@]2(C)O
inactive: activity (max response) [2] -0.402% and -24.7% | Potency [3]
active: Potency [1] 18600 nM

CCCN1CCC[C@@H]2Cc3nc(N)ncc3C[C@H]21
inactive: Potency [1] | activity (max response) [2] 3.03%

CC(=O)Nc1cc([As](=O)(O)O)ccc1O
inactive: Potency [1] | activity (max response) [2] 8.13% | Potency [3]

N#Cc1nn(-c2c(Cl)cc(C(F)(F)F)cc2Cl)c(N)c1S(=O)C(F)(F)F (stereo not drawn)
active: Potency [1] 10600 nM | Potency [2] 5800 nM | Potency [3] 2590 nM

O=[N+]([O-])c1cc([As](=O)(O)O)ccc1O
inactive: Potency [1] | activity (max response) [2] 2.65% | Potency [3]

CC[N+]1(C)CCCC(OC(=O)C(O)(c2ccccc2)c2ccccc2)C1 (stereo not drawn)
inactive: Potency [1] | activity (max response) [2] 0.735% | Potency [3]

CC(C)NC(C)C
inactive: Potency [1] | activity (max response) [2] 17.3%

CC(=Cc1csc(C)n1)[C@@H]1C[C@H]2O[C@@H]2CCC[C@H](C)[C@@H](O)[C@@H](C)C(=O)C(C)(C)[C@@H](O)CC(=O)O1
inactive: Potency [4] | Potency [5] | Potency [6] | Potency [7] | Potency [8]

C[C@]12CCC(=O)C(O)=C1CC[C@@H]1[C@H]3CCC(=O)[C@@]3(C)CC[C@@H]12
inactive: Potency [4] | Potency [5] | Potency [7] | Potency [8]

O=[N+]([O-])c1ncc[nH]1
inactive: Potency [4] | Potency [9] | Potency [10] | Potency [6] | Potency [7] | Potency [8]

CC[C@@H]1[C@@H](C)O[C@@](O)([C@@H](C)[C@H](O)[C@H](C)[C@H]2OC(=O)C=CC=C[C@@H](C)[C@@H]([C@@H](C)[C@@H](O)[C@H](C)[C@@]3(O)C[C@H](O[C@H]4C[C@H](O)[C@H](O)[C@H](C)O4)[C@H](CC)[C@@H](C)O3)OC(=O)C=CC=C[C@@H]2C)C[C@H]1O[C@H]1C[C@H](O)[C@H](O)[C@H](C)O1
active: Potency [4] 2960 nM | Potency [5] 2960 nM | Potency [11] 3320 nM | Potency [6] 7430 nM | Potency [8] 2640 nM | Potency [12] 1870 nM

CC(N[C@H]1C[C@H]1c1ccccc1)c1ccc2c(c1)OCCO2 (stereo partly drawn)
inactive: Potency [4] | Potency [9] | Potency [5] | Potency [7]

CN1CCN(c2ccc([N+](=O)[O-])c3no[n+]([O-])c23)CC1
inactive: Potency [4] | Potency [9] | Potency [6] | activity (max response) [2] 1.98%

C=C1C[C@H]2[C@H]3CCC(=O)[C@@]3(C)CC[C@@H]2[C@@]2(C)C=CC(=O)C=C12
inactive: Potency [4] | Potency [5]

C[C@]12CC[C@H]3[C@@H](CCC4=CC(=O)CC[C@@]43C)[C@H]1CC[C@H]2O
inactive: Potency [4] | Potency [9] | Potency [10] | Potency [5] | Potency [6] | Potency [8]

CC(O)=C(C#N)C(=O)Nc1cc(Br)ccc1Br
inactive: Potency [4] | Potency [10] | Potency [6]

O=C(NCC1CCOCC1)c1cnc(Nc2ccc(Cl)cc2Cl)nc1C(F)(F)F
inactive: Potency [4] | Potency [10] | Potency [6] | Potency [7] | Potency [8] | activity (max response) [2] -11.7% | Potency [3]

Cc1ccccc1-n1c(Cn2ncc3c(N)ncnc32)nc2cccc(C)c2c1=O
inactive: Potency [7] | Potency [8] | activity (max response) [2] 2.46%
active: Potency [4] 372 nM | Potency [5] 2960 nM
